Bioassay records from PubChem.
The list is not random: actives were taken first. Their share in the collection is about 6.9%.
Giardia killer = Small Molecules that selectively kill Giardia lamblia: qHTS | Giardia lamblia trophozoite viability | activity change, % at 7.66 µM, hits read low | 340,000 compounds, 0.15% hits; in the data active = activity change below about -80%; inconclusive = between about -30% and that limit;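 also: parasites exposed to compound for two days anaerobically before the ATP read; % is scaled to controls: 0 for no effect and ±100 for the full control effect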
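Each well holds 100 Giardia trophozoites and compound. After two days (48 hrs) at 37 deg C in anaerobic conditions, ATP is quantified by luminescence.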
MCF10A rereplic = A quantitative high throughput screen for small molecules that induce DNA re-replication in MCF 10a normal breast cells | Potency, µM (highest dose often 46.1 µM), for the others: top-dose activity, positive = re-replication, hits mostly activators | MCF 10A DNA re-replication, Hoechst nuclear intensity, 48 h | 350,000 compounds, 2.9% hits; also: potency is read from the fitted curve at half-maximal effect; % of control where 0% means no effect; nearly all actives have a fitted effect of over 50% in size
IL-1B inflam inh = qHTS for Inhibitors of Inflammasome Signaling: IL-1-beta AlphaLISA Primary Screen | THP-1 LPS/ATP IL-1B secretion, AlphaLISA, 16 h; stronger effect = lower value | activity change, % at 57.5 µM | 360,000 compounds, 4.7% hits; in the data active = activity change below about -50%; inconclusive = mostly about -30% to -49%; also: % is scaled to controls: 0 for no effect and ±100 for the full control effect
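THP-1 cells pretreated 1 hr with compounds (up to 57.5 uM final), then stimulated with LPS (250 ng/mL final) plus ATP (1.25 mM final); secreted IL-1B measured by AlphaLISA after 16 hr, decreased signal indicating inhibition.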
SW480 rerep = A quantitative high throughput screen for small molecules that induce DNA re-replication in SW480 colon adenocarcinoma cells; 340,000 compounds, 1.8% hits; SW480 DNA re-replication, Hoechst DNA content imaging, 48 h; Potency, µM (doses to about 46.1 µM), for inactives: at the top dose re-replication activation, most hits filed as activators; AID 624297, 2012; also: potency is read from the fitted curve at half-maximal effect; % of control where 0% means no effect; nearly all actives have a fitted effect of over 55% in size
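250 cells/well; 23 nL cpd via pin tool; 48 hr, 37 C, 5% CO2; Hoechst 40 min; imager read of total nuclear intensity, ex 405/em 500-530 nm.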
Vif-APOBEC3G blk = qHTS for Inhibitors of Vif-A3G Interactions: qHTS; DNA dC->dU-editing enzyme APOBEC-3G (Homo sapiens), Q9HC16; HeLa A3G-eYFP + Vif (tagged APOBEC3G with the HIV-1 protein that degrades it), YFP fluorescence, overnight; Potency, µM (series often up to 46.1 µM), for the others: top-dose activity, negative = active, most hits filed as inhibitors; 410,000 compounds, 0.076% hits; also: potency is read from the fitted curve at half-maximal effect; % is scaled to controls: 0 for no effect and ±100 for the full control effect; nearly all actives have a fitted effect of over 60% in size
Target sequence (Q9HC16 whole entry, looked up): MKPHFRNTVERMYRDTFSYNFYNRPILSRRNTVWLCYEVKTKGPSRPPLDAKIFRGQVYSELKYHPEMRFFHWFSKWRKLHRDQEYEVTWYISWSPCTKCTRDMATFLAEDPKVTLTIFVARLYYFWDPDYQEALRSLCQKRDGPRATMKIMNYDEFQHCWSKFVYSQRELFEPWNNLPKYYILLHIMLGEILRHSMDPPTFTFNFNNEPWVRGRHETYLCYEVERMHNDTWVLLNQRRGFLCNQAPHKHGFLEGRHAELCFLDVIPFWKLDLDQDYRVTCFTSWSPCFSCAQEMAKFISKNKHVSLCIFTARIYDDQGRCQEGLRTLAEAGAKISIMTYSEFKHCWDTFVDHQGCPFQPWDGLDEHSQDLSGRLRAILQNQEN
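Read-out is eYFP fluorescence (Ex 488/Em 500-530) from Vif-expressing HeLa A3G-eYFP cells; more signal means A3G escaped Vif-mediated degradation. Cells plated overnight, compound pinned in, incubated overnight at 37 deg C.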
Vif-A3F inh = qHTS for Inhibitors of Vif-A3F Interactions: qHTS; HeLa A3F-eYFP + Vif (tagged APOBEC3F with the HIV-1 protein that degrades it), YFP fluorescence increase; Potency, µM (titrated, usually from 46.1 µM), for inactives: at the top dose activity, negative = active; 390,000 compounds, 0.2% hits; also: potency is read from the fitted curve at half-maximal effect; % of control where 0% means no effect; nearly all actives have a fitted effect of over 65% in size
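Fluorescence increase (Ex 488/Em 500-530) after overnight compound treatment at 37 deg C flags inhibition of Vif-driven A3F-eYFP loss in stable HeLa A3F-eYFP/Vif cells seeded overnight beforehand.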
Numbers without * were called inactive; u = inconclusive; x = no result shown; [ ] = dose if it differs, or a comment. Unless noted, calls follow the shape of the dose curve; as a rule, active = well fitted curve in the direction sought with a large enough effect; inconclusive = small, poorly fitted or top-dose-only effect, or another doubt; inactive = no such curve, though single readings can be large; an effect the other way counts as inactive or inconclusive.

SMILES	Giardia killer	MCF10A rereplic	IL-1B inflam inh	SW480 rerep	Vif-APOBEC3G blk	Vif-A3F inh
Cc1ccc(N2CC(C(=O)Nc3ncc([N+](=O)[O-])s3)CC2=O)cc1 (configuration not stated)	-85*	-1%	84	4%	0%	-11%
CCN(CC)CCn1c2c(c(SCC(=O)Nc3nc(C)cs3)nc1=O)CCCC2	-9	u	-13	-7%	2%	3%
COC(=O)c1c(-c2cccs2)csc1NC(=O)c1ccc(C(C)(C)C)cc1	x	x	x	x	4%	-4%
COc1cccc(C(NC(C)=O)c2ccc3cccnc3c2O)c1 (configuration not stated)	-2	u	203	0.65µM*	-16%	u
COCCNC(=S)N/N=C/c1c2ccccc2cc2ccccc12	6	15µM*	22	18µM*	-5%	u
COc1cc2c(cc1OC)CN(c1nc(CN3CCCCC3)nc3sc4c(c13)CCCC4)CC2	6	u	-11	u	-5%	0%
CCCCCCCCN1C(=O)[C@H](CC(=O)NCc2ccc(OC)c(OC)c2)C[C@@]2(C(=O)OCC)CCCC=C12	x	x	-77*	x	x	x
CCCC[C@H](CC)CN1CN(C[C@@H](CC)CCCC)CC(C)(N)C1	x	-1%[20.6 µM]	x	3%[20.6 µM]	x	x
COc1ccc2[nH]c3c(=O)n(/N=C/[C@H]4C(C)C=C(C)CC4C)c(=O)[nH]c3c2c1 (some centres not stated)	21	12µM*	-58*	18µM*	-21%	1%
CCOC(=O)C1CCCN(c2ncnc3c2cnn3-c2cccc(C)c2)C1 (configuration not stated)	2	0%	6	0%	0%	2%
Cc1c(C(=O)N2CCN(c3ccccn3)CC2)sc2ncnc(N3CCOCC3)c12	-9	16%	-1	-4%	2%	0%
CC1=C(C(=O)Nc2cccnc2)C(c2ccccc2)n2nc(SCc3ccccc3Cl)nc2N1 (configuration not stated)	x	x	x	x	0%	-4%
Cn1nnnc1Sc1ncnc2scc(-c3ccc(C#N)cc3)c12	-16	u	x	2%	u	-3%
O=C(N/N=C/c1cc(Br)cc(Br)c1O)c1cccc(N2CCCC2=O)c1	1	u	129	8.2µM*	-8%	8%
CN(CC(=O)NCc1ccc(F)cc1)Cc1ccc(Br)cc1	10	16%	-72*	u	-1%	u
O=C(N/N=C\C=C\c1ccco1)c1cc(-c2ccc3ccccc3c2)n[nH]1	-1	7.3µM*	-23	17%	-4%	-25%
O=C(NCCc1nc2ccccc2[nH]1)/C(=C/c1ccc2c(c1)OCO2)NC(=O)c1ccc(Cl)cc1Cl	-4	u	-99*	10%	-3%	3%
CCc1ccc(-n2c(SCC(=O)c3ccc4c(c3)NC(=O)CO4)nc3ccccc3c2=O)cc1	7	-4%	53	1%	0%	u
COc1ccc(-c2nc(SCC(=O)NCc3nc4ccccc4n3C)n3[nH]c(=O)cc3n2)cc1	x	x	x	x	-10%	2%
CCc1nn(CCCC(=O)NCc2ccccc2C)c(=O)c2cc3occc3n12	-9	-1%	-3	0%	0%	4%
CCCCn1c2ccc(F)cc2c2nnc(SCCN(CC)CC)nc21	x	x	x	x	5%	0%
CCCn1nc(NC(=O)c2cccs2)c2cc3cc(C)ccc3nc21	13	18µM*	-21	21µM*	-3%	-1%
CCOC(=O)c1cc([N+](=O)[O-])sc1NC(=O)CC	-86*	-3%	-13	-3%	-3%	11%
CCOc1ccc(OCCNC2CCCC2)cc1	24	0%	0	-8%	-2%	14%
COc1ccc(-c2cc(C3CCN(C(=O)OC(C)(C)C)CC3)[nH]n2)cc1	2	15%	-84*	-15%	2%	2%
SMILES	Giardia killer	MCF10A rereplic	IL-1B inflam inh	SW480 rerep	Vif-APOBEC3G blk	Vif-A3F inh
COc1ccccc1N1CCN(C(=O)c2ccc3c(Cl)c4c(nc3c2)CCCC4)CC1	7	u	-87*	u	-13%	11%
CCOc1ccccc1/C=C/c1nc2ccccc2[nH]c1=O	-12	u	66	23µM*	-2%	2%
Cc1ccccc1Cn1c2ccccc2c2cnn(CC(=O)NCCCc3ccccc3)c(=O)c21	x	x	x	x	-1%	-10%
COc1cc(C(=O)Nc2nc(-c3cccs3)cs2)cc(OC)c1OC	5	u	-77*	-8%	1%	-2%
COc1c(OC(C)=O)ccc(/C=C/c2ccc3cccc(OC)c3n2)c1[N+](=O)[O-]	6	u	-85*	-1%	-5%	6%
Oc1c(C(c2ccccc2F)N2CCOCC2)sc2nc(-c3ccco3)nn12 (configuration not stated)	x	x	x	x	1%	3%
O=C(C[n+]1ccccc1)c1ccc(O)c(O)c1	x	x	x	x	1%	x
COc1cc(OC)cc(C(=O)NCC(=O)OCC(=O)/C=C2/N(C)c3ccccc3C2(C)C)c1	-14	u	-60*	-39%	-2%	10%
CCn1cc(S(=O)(=O)c2cccc(C)c2)c(=O)c2cc(F)c(N3CCCC(C)C3)cc21 (configuration not stated)	x	x	x	x	-2%	1%
COC(=O)c1ccc(NC(=O)Nc2cccc(F)c2)cc1	5	u	-92*	u	-11%	-5%
CC1=C(C(=O)OCc2ccc(C)cc2)C(c2ccccc2F)CC(=O)N1 (configuration not stated)	x	x	x	x	-3%	-22%
O=C1C(Cl)=C(NC(=O)c2ccccc2)C(=O)C(Cl)=C1NC(=O)c1ccccc1	7	27%	-99*	u	0%	8%
CCOc1ccccc1CNC(=O)CCC(=O)N1CCSc2ccccc21	x	x	x	x	4%	7%
CCOC(=O)COc1ccc2cc(C(=O)OCC)c(=O)oc2c1	-8	-10%	-80*	-4%	2%	1%
O=S(=O)(c1nccs1)N1CCN(c2nc(-c3cccs3)nc3ccccc23)CC1	2	x	x	x	x	x
CC(=O)c1cccc(Nc2cc(C)nc3c(C)cccc23)c1	4	u	-75*	u	4%	-7%
O=C(CSc1nc(=O)n(Cc2ccncc2)c2c1CCC2)Nc1ccc(F)cc1F	x	x	x	x	3%	-2%
